# CHX counter: counter-screen for Shiga toxin inhibitors: cycloheximide protein synthesis inhibition; cell reporter, cycloheximide protein synthesis inhibition counterscreen; AID 2314; 12% of 300,000 active; max response, %; in the data active = max response mostly above about 13%, no sharp cut-off; inactive = mostly below about 14%; note: read at 38.3 µM for the half of the compounds with a filed dose; 0% is about no effect
# HCMV antiviral: blocks human cytomegalovirus replication; HFF cells, HCMV-luciferase reporter, 72 h; active compounds read low; 4.5% of 410,000 active; activity change, negative = inhibition, % at 57.5 µM; in the data active = activity change below about -60%; inconclusive = no clear call, values can overlap the other calls; inactive = above about -39%; note: % is set by controls: 0 for no effect and ±100 for the full control effect
#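 Human foreskin fibroblasts infected with luciferase-reporter HCMV at MOI 1 PFU/cell, compounds at two doses. Luciferase measured 72 h post infection; normalized to buffer-only basal and Salinomycin (10uM) controls.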
# HCV inh: HCV inhibition; Huh7.5.1 HCVcc-Cre infection, luciferase reporter, 44 h; Potency, µM (highest dose often 41.8 µM), without a hit: top-dose activity change, negative = inhibition, actives largely listed as inhibitors; 3.4% of 340,000 active; note: potency is the fitted concentration of half-maximal effect; % is set by controls: 0 for no effect and ±100 for the full control effect
#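 A cell-based infection assay in which seeded cells (1,000 per well) receive test compound after 4 h, are inoculated with HCVcc-Cre at approximately 0.5 moi, and are incubated 44 h before luminescence detection.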
# Pf growth 96h: inhibits malaria parasite growth, 96 h; Potency, µM (top dose mostly 28.7 µM), inactives show at the highest dose activity change, negative = inhibition, most hits filed as inhibitors; P. falciparum luciferase reporter growth, 96 h; 6.9% of 320,000 active; AID 504834; note: potency is the fitted concentration of half-maximal effect; % is set by controls: 0 for no effect and ±100 for the full control effect
#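 Erythrocytes infected with luciferase-expressing P. falciparum were dispensed at 2% hematocrit and 0.05% parasitemia (final), then incubated with compounds 96 hours at 37 C in 5% CO2. Luminescence after detection reagent addition reported growth.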
# Pf growth 48h: inhibits P. falciparum growth in the first generation, 48 h. P. falciparum luciferase growth in erythrocytes, 48 h. Potency, µM (top dose mostly 28.7 µM), for the others: at the top dose activity change, negative = inhibition, actives largely listed as inhibitors. 5.9% of 310,000 active. AID 504832; note: potency is the fitted concentration of half-maximal effect; % is set by controls: 0 for no effect and ±100 for the full control effect
#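 Here the parasites carry a stable luciferase gene and grow inside erythrocytes in Albumax-based RPMI medium with compound for one erythrocytic cycle. Activity is scored as loss of luminescent signal.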
# Shiga toxin inh: blocks Shiga toxin action in Vero cells; Vero cells, Shiga toxin protein synthesis inhibition reporter; 9.2% of 290,000 active; AID 2315; inhibition, % at 38.7 µM; in the data active = inhibition mostly above about 28%, no sharp cut-off; inactive = mostly below about 43%; note: 0% is about no effect
# * marks the source's active call; other numbers are inactive results; u = inconclusive; x = no result given; [ ] = remark or other dose. Hits are enriched below; roughly 21% of the tested compounds scored in any of these assays. Unless noted, calls come from the whole dose curve; as a rule, active = well fitted inhibition curve with a large enough effect; inconclusive = small, poorly fitted or top-dose-only effect, or another doubt; inactive = no such curve, though single readings can be large or run the other way.
SMILES,CHX counter,HCMV antiviral,HCV inh,Pf growth 96h,Pf growth 48h,Shiga toxin inh
O=C(Cn1c(-c2ccccc2)c[n+]2ccsc12)c1ccc(Br)cc1,14.5,-74.5*,-5.3%,u,u,2.9
NC(=O)c1ccccc1NCC(=O)c1ccc(F)cc1,29.1*,106.5,-0.3%,37.5%,33.6%,48.0*
Cc1cc(S(=O)(=O)Nc2c(NC3CCCCC3)c3ccccc3oc2=O)ccc1F,1.0,21.1,u,10.4µM*,11.7%,-15.2
CCN(C(=O)c1cc(S(=O)(=O)N2CCOCC2)cn1C)c1cccc(C)c1,0.5,u,18.1%,u,1.9%,-3.9
CC(Nc1ncnc2sccc12)c1ccccc1 (stereo not drawn),-2.0,-85.5*,2µM*,-24.4%,-9.3%,2.0
Cc1oc(-c2cccs2)nc1CS(=O)CC(=O)NCCCOC(C)C (stereo not drawn),2.6,5.2,u,1.5%,6.4%,-22.0
Cn1c(CCN2CCCCC2)nc2cc(NC(=O)COc3ccc([N+](=O)[O-])cc3)ccc21,-2.5,-74.6*,-29.9%,u,u,-4.7
CCCCC(CC)C(=O)NCCCN1CCN(CCCNC(=O)C(CC)CCCC)CC1 (stereo not drawn),-2.0,x,7.0%,-1.9%,5.86µM*,-2.0
O=C(NCc1ccc(F)cc1)c1cc2cccc3c2n1CCS3,x,-69.7*,x,x,x,x
COc1cccc(Nc2cc(C)nc3nc(C)nn23)c1,-2.4,28.0,-15.2%,42.3%,x,-11.5
Cc1ccccc1-n1cc(C(=O)c2cc(Cl)ccc2O)cc(C#N)c1=O,-3.2,-19.8,-4.4%,2.62µM*,5.22µM*,-7.3
O=C(c1ccc2nc(-c3ccco3)c(-c3ccco3)nc2c1)N1CCN(c2ccccc2)CC1,-1.7,-107.7*,u,x,-5.4%,18.4
CCCOc1ccc(C(=O)Nc2cc(-c3nc4cc(C)cc(C)c4o3)ccc2C)cc1,x,-20.4,x,x,x,x
COc1ccc(CNC(=O)Cn2cccc2C(=O)c2ccccc2C)cc1,71.3*,9.8,5.9%,u,40.2%,59.6*
Cc1ccc(S(=O)(=O)N2CCCN(C(=O)c3cc4ccccc4[nH]3)CC2)cc1,53.8*,50.8,-6.4%,11.7µM*,u,80.5*
Cc1ccc(NC(=O)C2(C)CCN2C(=O)Cc2ccc(C(C)(C)C)cc2)cc1C (stereo not drawn),x,-29.7,x,x,x,x
Cc1cc(/C=C(/C#N)C(=O)O)c(C)n1CCC(C)C,-2.7,-68.5*,12.3%,4.9%,3.2%,0.3
CN(CCC#N)C(=O)COC(=O)c1ccc2[nH]c3c(c2c1)CCCC3,23.7,-72.6*,u,0.0%,25.5%,29.8
O=[N+]([O-])c1cccc(N(CC(O)CN2CCCCC2)S(=O)(=O)c2ccccc2)c1 (stereo not drawn),-3.0,-25.3,15.7%,u,-2.6%,-3.3
O=C(O)CCSCCCN1C(=O)c2cccc3cccc(c23)C1=O,-0.3,u,-0.5%,-55.4%,-20.6%[5.75 µM],-5.0
CC(=O)c1ccc(N2CCN(C(=O)C3CCN(S(=O)(=O)c4ccc(F)cc4)CC3)CC2)cc1,x,-32.1,13.0%,u,u,x
COc1cccc(CN2CCC(n3nccc3NC(=O)CCCc3ccccc3)CC2)c1,1.2,-27.1,-22.4%,-13.8%,u,-15.0
COc1ccc(OC)c(N(CC(=O)NCCSC2CCCCC2)S(=O)(=O)c2ccccc2)c1,-3.7,-9.0,-22.1%,0.3%,u,-29.1
CC(C)c1ccc(NC(=S)NC2CCCCCC2)cc1,31.7*,18.2,-2.6%,3.1%,-22.7%,68.6*
CC(C)CSc1nc(N)nc2c1ncn2C1OC(CO)C(O)C1O (stereo not drawn),x,11.1,-2.3%,x,x,x
SMILES,CHX counter,HCMV antiviral,HCV inh,Pf growth 96h,Pf growth 48h,Shiga toxin inh
Cc1ccc(OCC(=O)Nc2cc(C(=O)O)cc(C(=O)O)c2)cc1C,4.2,-64.5*,-3.3%,-14.7%,8.3%,17.3
Cc1nc(C(C)N(C)Cc2nc(-c3ccc4c(c3)OCO4)no2)c(C)s1 (stereo not drawn),50.6*,4.9,-10.4%,1.1%,23.7%,44.7
Cn1c(=O)c2c(SCC(=O)N3CCCc4ccccc43)nc(CC(C)(C)C)nc2n(C)c1=O,-2.6,x,u,-4.9%,-3.0%,16.3
COc1ccc(CN(CCC(c2ccc3c(c2)OCO3)c2ccccc2OC)C(C)=O)cc1 (stereo not drawn),x,-10.0,x,x,x,x
COc1ccccc1NC(=O)Cn1c(=O)n(Cc2nc(C)no2)c(=O)c2cc3c(cc21)OCO3,x,-2.1,x,x,x,x
CCC/C(O)=C1\C(=O)CCCC1=NC(C)C(=O)O (stereo not drawn),-4.3,43.7,3.7%,3.7µM*,u,-10.8
Cc1ccc(NC(=O)CSc2nnc(C)c(=O)[nH]2)cc1,x,-6.6,x,x,x,x
COCCOC(=O)c1c(C)n(C)c2ccc(OC(=O)c3ccccc3F)cc12,-3.1,21.0,1.4%,23.4%,x,2.1
CCC(=O)NC(=S)NNC(=O)COc1ccc(Br)cc1,-2.3,-20.2,3.1%,9.1%,u,15.1
CN(Cc1ccccc1)c1oc(COc2ccccc2F)nc1C#N,25.0,-22.8,-21.8%,-1.3%,x,88.8*
Cc1ccnc(NC(=S)NC(=O)c2ccco2)c1,39.8*,64.5,6.4%,186.9%,106.1%,96.1*
CC(C(=O)NCC1CCCCC1)N1CCN(S(=O)(=O)c2cccs2)CC1 (stereo not drawn),x,-28.9,2.4%,u,9.28µM*,x
Cc1ccc(O)c(NC(=O)c2onc(C)c2Cl)c1,30.3*,156.2,-4.5%,-8.4%,11.7µM*,66.1*
O=C(N/N=C/c1cccnc1)c1ccc(O)cc1,19.5*,4.9,-0.7%,2.7%,28.5%,40.3
COc1cc(OC)c2c3c(c(C4CCCCC4)nc2c1)CCC3,x,9.6,-14.5%,x,x,x
O=[N+]([O-])c1cccc(C([O-])=C(C(=S)Nc2cccc3ccccc23)[n+]2ccccc2)c1,x,28.3,u,x,x,x
COc1cccc(CC(=O)N(CCC2=CCCCC2)c2c(N)n(Cc3ccccc3)c(=O)[nH]c2=O)c1,x,-12.6,-17.2%,-17.8%,u,x
CCOC(=O)c1c(C)[nH]c(NC(=O)NNC(=O)c2ccc(OC)cc2)c1C,x,-20.6,-3.3%,-10.4%,-12.9%,x
c1ccc(Nc2ccc3c4c(cccc24)CC3)cc1,3.1,-1.1,6.5%,-0.8%,u,2.0
CCC1C/C(=C/c2ccco2)C(=O)/C(=C/c2ccco2)C1 (stereo not drawn),16.2,x,u,9.28µM*,-10.8%,-1.3
